Measured potencies and affinities stand elsewhere. Calls of active or inactive are those of the source. Cut-off not given; nearly all actives show IC50 up to about 0.91 µM.
Biological target: Calcium-dependent protein kinase 4 (Plasmodium falciparum (isolate 3D7)) (UniProt Q8IBS5)
Assay: PfCDPK4 kinase inhibitors, biochemical, TCAMS library (AID 1159588)
Conditions: recombinant PfCDPK4, Kinase-Glo ATP depletion luminescence

Sequence of Calcium-dependent protein kinase 4 (Plasmodium falciparum (isolate 3D7)) (Q8IBS5 whole entry, looked up): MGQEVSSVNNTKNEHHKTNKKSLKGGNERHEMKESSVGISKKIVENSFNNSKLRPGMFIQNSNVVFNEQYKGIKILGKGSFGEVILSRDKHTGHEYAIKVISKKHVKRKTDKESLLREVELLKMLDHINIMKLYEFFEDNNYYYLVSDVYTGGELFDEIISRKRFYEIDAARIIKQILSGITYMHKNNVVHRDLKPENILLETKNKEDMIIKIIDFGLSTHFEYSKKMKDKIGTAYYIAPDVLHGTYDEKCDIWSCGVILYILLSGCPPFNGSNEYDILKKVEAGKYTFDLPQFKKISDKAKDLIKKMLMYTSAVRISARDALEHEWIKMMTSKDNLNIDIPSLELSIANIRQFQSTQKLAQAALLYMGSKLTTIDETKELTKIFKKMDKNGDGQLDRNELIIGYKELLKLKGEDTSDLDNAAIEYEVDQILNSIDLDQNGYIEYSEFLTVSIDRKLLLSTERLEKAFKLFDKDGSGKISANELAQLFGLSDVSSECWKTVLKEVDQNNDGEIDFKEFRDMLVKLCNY

outcome, inactive:
O=C(/C=C/c1ccc(Cl)c(Cl)c1)N1CCC(CCCN2CCC(c3c[nH]c4ccccc34)CC2)CC1
CCCc1cc(OC)c(C[C@@H]2c3cc(O)c(Cl)cc3CCN2C)cc1OC
O=C(NCCCCN1CCC(c2cccc3ccccc23)CC1)c1ccc(NC(=O)c2ccc(Cl)cc2)cc1
Cc1c(C(=O)N(C)C)sc2c1c(=O)n(Cc1ccccc1)c(=O)n2CC(=O)Nc1ccccc1F
O=C(NCc1ccc(Cl)cc1)c1ccc(CN2CCCN(CC3CCCCC3)CC2)cc1
O=C(Nc1cccc(-c2nc3ccccc3s2)c1)c1ccccc1[N+](=O)[O-]
CCCOC(=O)C1=C(C)NC2=C(C(=O)CC(c3ccc(OC)c(OC)c3)C2)C1c1cccc(O)c1 (stereo not given)
O=C(/C=C/c1ccc(Cl)c(Cl)c1)N1CCC(CN2CCC(c3c[nH]c4ccncc34)CC2)CC1
Cc1ccc(O)cc1Nc1ccnc2ccc(-c3cccc(CNCCN(C)C)c3)cc12
CCOc1cc(C2C(C(=O)OC(C)C)=C(C)NC3=C2C(=O)CC(c2ccc(Cl)cc2)C3)ccc1OC(C)=O (stereo not given)
CN1CCC(C(=O)N(Cc2ccc(-c3ccc(CNCCc4ccc(S(C)(=O)=O)cc4)cn3)cc2)C2CCN(Cc3ccccc3)CC2)CC1
COc1cc2nc(N3CCC(CNC(=O)c4ccc(-c5ccc(C(=O)N(C)C)cc5OCCN(C)C)cc4)CC3)nc(N)c2cc1OC
COc1ccc(CNc2ccnc3cc(OC)ccc23)cc1
Cc1cc(O)c(CN2CCN(Cc3cccs3)CC2)cc1C(C)C
CN(C)CCCNCc1cn(S(=O)(=O)c2ccccc2Cl)c2ccccc12
Cc1cc(N)c2cc(NC(=O)c3ccc4ccccc4c3)ccc2n1
COc1cccc(NC(=O)NC2CCN(c3ccnc(Nc4ccc(F)cc4)n3)C2)c1 (stereo not given)
COc1ccc(CNc2ncnc3c2[nH]c2ccc(F)cc23)cc1
FC(F)(F)c1cnc(Sc2nnc(-c3ccncc3)o2)c(Cl)c1
COc1cccc(-c2csc(C(=O)NCC3CCN(Cc4ccc(C(C)(C)C)cc4)C3)c2)c1 (stereo not given)
COc1cc(OC)nc(C(Sc2ccc(NC(=O)c3cccs3)cc2)c2ccccc2)n1 (stereo not given)
COCCn1ccc2c3c(N)nc(N)nc3ccc21
CCCNC(=O)C1Cc2cc(OC)c(OC)cc2C2(N1)C(=O)N(Cc1cccc(OC)c1)c1ccccc12 (stereo not given)
O=C(c1ccc(F)c(F)c1)N1CCOC(CCN2CCC(c3ccccc3)CC2)(c2ccc(Cl)c(Cl)c2)C1 (stereo not given)
COc1ccc(-c2nc(NC(=O)CS(=O)(=O)c3ccc(C)cc3)sc2C)cc1
COc1ccc(-c2ccccc2OCCCNc2nc(NCCc3ccc(O)cc3)nc(N3CCNCC3)n2)cc1
CC(O)C1CCCCN1C(=O)c1ccc(-c2cccc(-c3nc4ccc(F)cc4[nH]3)c2)cc1 (stereo not given)
CCN(CC)CCCC(C)Nc1c(-c2ccc(Br)cc2)cnc2ccccc12 (stereo not given)
NCc1cccc(-c2cccc(CNC3CCN(Cc4ccccc4)CC3)c2)c1
NS(=O)(=O)c1ccc(CNc2ccc3ncc(-c4ccc(Cl)cc4)n3n2)cc1
CCN(CC)CCCN(CCCN(CC)CC)c1cc(C)nc(Nc2ccc(Cl)cc2)n1
COc1cc2nc(N3CCC(CNCc4ccc(-c5ccc(C(F)(F)F)cc5)cc4)CC3)nc(N)c2cc1OC
CCCCCn1c(Sc2ccc(C#N)c([N+](=O)[O-])c2)nnc1-c1cc(OC)cc(OC)c1
Cc1cccc2[nH]c(-c3cccc(-c4ccc(NC(=O)C(C)(C)c5ccccn5)cc4)c3)nc12
O=C(Cc1ccsc1)NCC(c1ccccc1Cl)c1c[nH]c2ccccc12 (stereo not given)
O=C(c1cc(C(=O)Nc2ccccc2)c(=O)n(-c2ccccc2)c1)c1cc(Cl)ccc1O
Cc1ccc2nc(-c3ccccc3)cc(NN=Cc3cccnc3)c2c1
Cc1[nH]c(C)c(-c2ccc(OCc3cccc(C(F)(F)F)c3)nc2)c(=O)c1Br
COc1cc2nc(C)nc(Nc3ccc4c(ccn4Cc4ccccc4)c3)c2cc1OC
O=C(c1ccc(F)cc1)N1CCOC(CCN2CCC(c3ccccc3)CC2)(c2ccc(Cl)c(Cl)c2)C1 (stereo not given)
